ChEMBL document CHEMBL3988442, “University of Dundee, Small-Polar-MMV Screening Library” (2021)

Target: T1, Aspartate--tRNA(Asp/Asn) ligase (Mycobacterium tuberculosis (strain ATCC 25618 / H37Rv)) (UniProt P9WFW3); also: in the data most compounds retested in dose-response had high values
T1 sequence (whole entry): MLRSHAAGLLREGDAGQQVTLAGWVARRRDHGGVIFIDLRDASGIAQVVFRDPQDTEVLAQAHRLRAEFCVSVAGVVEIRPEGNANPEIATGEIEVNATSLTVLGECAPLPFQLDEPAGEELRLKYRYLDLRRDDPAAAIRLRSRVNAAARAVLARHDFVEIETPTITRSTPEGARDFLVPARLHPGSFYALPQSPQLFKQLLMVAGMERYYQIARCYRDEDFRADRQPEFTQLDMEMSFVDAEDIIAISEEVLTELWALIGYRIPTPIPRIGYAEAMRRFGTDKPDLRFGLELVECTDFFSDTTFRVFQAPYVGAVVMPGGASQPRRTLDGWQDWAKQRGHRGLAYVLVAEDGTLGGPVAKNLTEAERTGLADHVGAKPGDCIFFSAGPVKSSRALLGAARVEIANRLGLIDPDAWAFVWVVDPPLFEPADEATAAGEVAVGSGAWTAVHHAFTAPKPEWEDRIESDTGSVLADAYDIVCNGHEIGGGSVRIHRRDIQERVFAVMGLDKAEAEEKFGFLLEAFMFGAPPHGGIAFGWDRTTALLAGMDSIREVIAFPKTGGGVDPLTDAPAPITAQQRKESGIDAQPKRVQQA
Test: Assay for Asp RNA synthetase-1 from Mycobacterium tuberculosis
Format: functional
Set-up: scale not given: direction of the effect not stated beside the values
Conditions: 30 µM

CCCc1nc(C)c(C(=O)NS(=O)(=O)c2ccc(C#N)cc2)s1 was tested. Which Percent Effect did it give?
The Percent Effect was 0.836%.

How did the Percent Effect turn out when Cc1occc1C(=O)N1CCc2ncnc(-c3cnn(C)c3)c2CC1 was run?
The Percent Effect was -0.55%.

Which Percent Effect does the source give for COCc1ccccc1C(=O)N1CCCC(n2nc(C)cc2C)C1 (stereo not given) here?
Its Percent Effect is -2.97%.

CCc1nc(CN2CCN(C(=O)COCc3ccccc3)CC2)no1 was tested. Which Percent Effect did it give?
The Percent Effect was -1.88%.

Which Percent Effect does the source give for CN(C)c1cc2c(nn1)CCN(C(=O)Cc1noc3ccccc13)C2 here?
The Percent Effect was 0.589%.

How did the Percent Effect turn out when Cc1oc(-c2ccsc2)nc1CC(=O)NCCS(C)(=O)=O was run?
The Percent Effect was 12.7%.

With CCOC(=O)[C@]12CCCN(Cc3nccs3)C[C@H]1CN(C(C)=O)C2 as the compound, how does the Percent Effect read?
The Percent Effect was 2.52%.

For COc1ccc2c(c1)CN(Cc1nc3c(cnn3C)c(=O)[nH]1)CC2, which Percent Effect is on record?
Its Percent Effect is -4.4%.

Which Percent Effect does the source give for Cc1nnc(N2CCC(CN(C)C(C)C)CC2)c(C#N)c1C here?
Its Percent Effect is -0.173%.

For Cc1cnn(CC2CCCCN2C(=O)c2ccc3nnc(C)n3c2)c1 (stereo not given), which Percent Effect is on record?
The Percent Effect was 10.3%.

How did the Percent Effect turn out when Cc1ccc(C(=O)N2CCC3(CC2)CCN(CCN(C)C)C3=O)cn1 was run?
The Percent Effect was -4%.

For CC(C)C(=O)NCc1cccc(N2CCCCC2=O)c1, which Percent Effect is on record?
Its Percent Effect is -1.01%.

Which Percent Effect does the source give for CN(CCC(F)(F)F)C(=O)[C@H]1CSCN1C(=O)OC(C)(C)C here?
Its Percent Effect is -5.95%.

With CCCn1nc2c(cc1=O)CN(Cc1nc(CCOC)no1)CC2 as the compound, how does the Percent Effect read?
The Percent Effect was 16.9%.

How did the Percent Effect turn out when Cc1cnn(CC2CCCCN2CCCS(N)(=O)=O)c1 (stereo not given) was run?
Its Percent Effect is -8.36%.

Cc1ccc(NC2CCN(C(=O)c3cnc(C)s3)CC2)nn1 was tested. Which Percent Effect did it give?
Its Percent Effect is -1.51%.

How did the Percent Effect turn out when Cn1c(CN2CCCC2)nnc1C1CCCN(C(=O)C2CCOCC2)C1 (stereo not given) was run?
Its Percent Effect is 2.71%.

Which Percent Effect does the source give for CC(CNC(=O)N1CCSCC1)Cc1cccs1 (stereo not given) here?
Its Percent Effect is 1.56%.

With COc1ncccc1C(=O)N1CCC(c2nnc(C3CC3)o2)CC1 as the compound, how does the Percent Effect read?
Its Percent Effect is 3.02%.

For Cc1noc(C(C)C)c1C(=O)NS(=O)(=O)c1ccc(Cl)cc1, which Percent Effect is on record?
Its Percent Effect is -2.79%.

For Cc1nc(CNCC2CCCN2c2cccnn2)cs1 (stereo not given), which Percent Effect is on record?
The Percent Effect was -0.7%.

CC(C)CN1C(=O)c2ccc(C(=O)NCCc3c[nH]cn3)cc2C1=O was tested. Which Percent Effect did it give?
Its Percent Effect is 0.813%.

With COc1cccc2c1OCC(C(=O)N1CCC(N3CCOC3=O)CC1)C2 (stereo not given) as the compound, how does the Percent Effect read?
The Percent Effect was -3.21%.

For CC(=O)N1CCC2(CCN(C(=O)c3ccc(C)c(C(F)(F)F)c3)CC2)C1, which Percent Effect is on record?
Its Percent Effect is 17.3%.

With CCn1ccnc1CN1CCCN(C(=O)Cn2nc(C)cc2C)CC1 as the compound, how does the Percent Effect read?
Its Percent Effect is 3.14%.

For COc1ccc(C2=CCN(C(=O)C3CCCN(C(N)=O)C3)CC2)cc1 (stereo not given), which Percent Effect is on record?
The Percent Effect was 1.94%.

With Cc1nnc2n1CCN(Cc1csc(CC(=O)N(C)C)n1)C2 as the compound, how does the Percent Effect read?
Its Percent Effect is 2.24%.

CCNC(=O)N(C)C(c1cccc(F)c1)c1ccccn1 (stereo not given) was tested. Which Percent Effect did it give?
Its Percent Effect is -4.31%.

With Cn1ccc(C(=O)NCc2ccc(N3CCCC3)nc2)cc1=O as the compound, how does the Percent Effect read?
Its Percent Effect is 0.0735%.

Which Percent Effect does the source give for Cc1ccc(N2CCN(C(=O)COc3ccccc3)CC2)nn1 here?
Its Percent Effect is -1.15%.

With O=C(Nc1cnccn1)[C@H]1COC[C@H]2CN(C3CCCC3)C[C@H]21 as the compound, how does the Percent Effect read?
Its Percent Effect is -3.53%.

How did the Percent Effect turn out when O=C(CO)N1C[C@H]2CC[C@@H]1CN(C1Cc3ccccc3C1)C2 was run?
Its Percent Effect is 7.69%.

For CNS(=O)(=O)c1ccc(C(=O)NCCc2ccccn2)cc1, which Percent Effect is on record?
Its Percent Effect is 9.16%.

Cc1nc(NCCc2ccc(Cl)cc2)cc(C(=O)N2CCCCC2)n1 was tested. Which Percent Effect did it give?
Its Percent Effect is 12.4%.

Which Percent Effect does the source give for Cc1nn(C)c(Cl)c1C(=O)NCC(c1ccsc1)N(C)C (stereo not given) here?
The Percent Effect was -6.11%.

How did the Percent Effect turn out when O=C(CCNC(=O)C1CCCC1)NCc1cccnc1-n1cncn1 was run?
The Percent Effect was 0.59%.

How did the Percent Effect turn out when Cc1noc([C@@H]2CC[C@@H]3[C@@H](CCN3S(=O)(=O)C3CC3)O2)n1 was run?
The Percent Effect was 0.155%.

For Cc1ccc(-c2cc(N)c(=O)n(CC(=O)NCC3CCCCC3)n2)s1, which Percent Effect is on record?
Its Percent Effect is 7.19%.

Which Percent Effect does the source give for CCc1noc(C2CCCCN2C(=O)c2nnc3ccccc3n2)n1 (stereo not given) here?
The Percent Effect was 1.83%.

Which Percent Effect does the source give for COc1ccc(COCC(O)CNC(=O)c2cc(C)cc(C)c2)cc1 (stereo not given) here?
The Percent Effect was -0.859%.

Target: Shiga toxin 2 (Escherichia coli O157:H7) (UniProt P09385+P09386)
Test: E. coli 0.157:H7 Shiga Toxin SOP - stx2 screening assay
Format: functional
Set-up: scale not given: direction of the effect not stated beside the values
Conditions: 30 µM

How did the Percent Effect turn out when CCCc1nc(C)c(C(=O)NS(=O)(=O)c2ccc(C#N)cc2)s1 was run?
The Percent Effect was 8.1%.

Cc1occc1C(=O)N1CCc2ncnc(-c3cnn(C)c3)c2CC1 was tested. Which Percent Effect did it give?
Its Percent Effect is -3.59%.

COCc1ccccc1C(=O)N1CCCC(n2nc(C)cc2C)C1 (stereo not given) was tested. Which Percent Effect did it give?
The Percent Effect was -10.9%.

For CCc1nc(CN2CCN(C(=O)COCc3ccccc3)CC2)no1, which Percent Effect is on record?
Its Percent Effect is 2.35%.

CN(C)c1cc2c(nn1)CCN(C(=O)Cc1noc3ccccc13)C2 was tested. Which Percent Effect did it give?
The Percent Effect was -8.79%.

Cc1oc(-c2ccsc2)nc1CC(=O)NCCS(C)(=O)=O was tested. Which Percent Effect did it give?
The Percent Effect was -25.4%.

Which Percent Effect does the source give for CCOC(=O)[C@]12CCCN(Cc3nccs3)C[C@H]1CN(C(C)=O)C2 here?
The Percent Effect was -5.93%.

With COc1ccc2c(c1)CN(Cc1nc3c(cnn3C)c(=O)[nH]1)CC2 as the compound, how does the Percent Effect read?
Its Percent Effect is -3.66%.

Which Percent Effect does the source give for Cc1nnc(N2CCC(CN(C)C(C)C)CC2)c(C#N)c1C here?
Its Percent Effect is -25%.

How did the Percent Effect turn out when Cc1cnn(CC2CCCCN2C(=O)c2ccc3nnc(C)n3c2)c1 (stereo not given) was run?
The Percent Effect was 21.9%.

Cc1ccc(C(=O)N2CCC3(CC2)CCN(CCN(C)C)C3=O)cn1 was tested. Which Percent Effect did it give?
Its Percent Effect is -1.78%.

For CC(C)C(=O)NCc1cccc(N2CCCCC2=O)c1, which Percent Effect is on record?
The Percent Effect was 6.13%.

Which Percent Effect does the source give for CN(CCC(F)(F)F)C(=O)[C@H]1CSCN1C(=O)OC(C)(C)C here?
Its Percent Effect is -17.7%.

CCCn1nc2c(cc1=O)CN(Cc1nc(CCOC)no1)CC2 was tested. Which Percent Effect did it give?
The Percent Effect was -17.7%.

Which Percent Effect does the source give for Cc1cnn(CC2CCCCN2CCCS(N)(=O)=O)c1 (stereo not given) here?
The Percent Effect was -56.9%.

With Cc1ccc(NC2CCN(C(=O)c3cnc(C)s3)CC2)nn1 as the compound, how does the Percent Effect read?
Its Percent Effect is -19.5%.

Cn1c(CN2CCCC2)nnc1C1CCCN(C(=O)C2CCOCC2)C1 (stereo not given) was tested. Which Percent Effect did it give?
Its Percent Effect is -6.15%.

How did the Percent Effect turn out when CC(CNC(=O)N1CCSCC1)Cc1cccs1 (stereo not given) was run?
Its Percent Effect is 6.01%.

With COc1ncccc1C(=O)N1CCC(c2nnc(C3CC3)o2)CC1 as the compound, how does the Percent Effect read?
The Percent Effect was 0.085%.

Which Percent Effect does the source give for Cc1noc(C(C)C)c1C(=O)NS(=O)(=O)c1ccc(Cl)cc1 here?
Its Percent Effect is 13.7%.

Cc1nc(CNCC2CCCN2c2cccnn2)cs1 (stereo not given) was tested. Which Percent Effect did it give?
The Percent Effect was 15.4%.

For CC(C)CN1C(=O)c2ccc(C(=O)NCCc3c[nH]cn3)cc2C1=O, which Percent Effect is on record?
Its Percent Effect is -22.9%.

Which Percent Effect does the source give for COc1cccc2c1OCC(C(=O)N1CCC(N3CCOC3=O)CC1)C2 (stereo not given) here?
The Percent Effect was 17%.

Which Percent Effect does the source give for CC(=O)N1CCC2(CCN(C(=O)c3ccc(C)c(C(F)(F)F)c3)CC2)C1 here?
Its Percent Effect is -10.7%.

Which Percent Effect does the source give for CCn1ccnc1CN1CCCN(C(=O)Cn2nc(C)cc2C)CC1 here?
Its Percent Effect is 8.68%.

With COc1ccc(C2=CCN(C(=O)C3CCCN(C(N)=O)C3)CC2)cc1 (stereo not given) as the compound, how does the Percent Effect read?
Its Percent Effect is 26.5%.

For Cc1nnc2n1CCN(Cc1csc(CC(=O)N(C)C)n1)C2, which Percent Effect is on record?
The Percent Effect was 5.11%.

How did the Percent Effect turn out when CCNC(=O)N(C)C(c1cccc(F)c1)c1ccccn1 (stereo not given) was run?
The Percent Effect was -5.85%.

How did the Percent Effect turn out when Cn1ccc(C(=O)NCc2ccc(N3CCCC3)nc2)cc1=O was run?
The Percent Effect was -33.5%.

For Cc1ccc(N2CCN(C(=O)COc3ccccc3)CC2)nn1, which Percent Effect is on record?
Its Percent Effect is -66.5%.

Which Percent Effect does the source give for O=C(Nc1cnccn1)[C@H]1COC[C@H]2CN(C3CCCC3)C[C@H]21 here?
Its Percent Effect is 8.55%.

With O=C(CO)N1C[C@H]2CC[C@@H]1CN(C1Cc3ccccc3C1)C2 as the compound, how does the Percent Effect read?
The Percent Effect was 11.7%.

How did the Percent Effect turn out when CNS(=O)(=O)c1ccc(C(=O)NCCc2ccccn2)cc1 was run?
Its Percent Effect is 14.4%.

Cc1nc(NCCc2ccc(Cl)cc2)cc(C(=O)N2CCCCC2)n1 was tested. Which Percent Effect did it give?
The Percent Effect was -69.6%.

Which Percent Effect does the source give for Cc1nn(C)c(Cl)c1C(=O)NCC(c1ccsc1)N(C)C (stereo not given) here?
The Percent Effect was -7.76%.

For O=C(CCNC(=O)C1CCCC1)NCc1cccnc1-n1cncn1, which Percent Effect is on record?
The Percent Effect was 23.7%.

With Cc1noc([C@@H]2CC[C@@H]3[C@@H](CCN3S(=O)(=O)C3CC3)O2)n1 as the compound, how does the Percent Effect read?
Its Percent Effect is -17.9%.

With Cc1ccc(-c2cc(N)c(=O)n(CC(=O)NCC3CCCCC3)n2)s1 as the compound, how does the Percent Effect read?
Its Percent Effect is 2.09%.

Which Percent Effect does the source give for CCc1noc(C2CCCCN2C(=O)c2nnc3ccccc3n2)n1 (stereo not given) here?
Its Percent Effect is -8.75%.

COc1ccc(COCC(O)CNC(=O)c2cc(C)cc(C)c2)cc1 (stereo not given) was tested. Which Percent Effect did it give?
Its Percent Effect is -16.6%.
